In PubChem BioAssay (NCI):
Compounds without any hit were thinned out: in the full panel of roughly 83,000, 20% have a hit.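 Interpretation: 100, growth as untreated; towards 0, rising growth inhibition; 0, no net growth; 0 to -100, cell death. Compounds scoring below 10 were considered active.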 Unmarked numbers belong to inactive results. Active and inactive are the calls of the source.

Test system: DU-145 prostate
Experiment: NCI-60 one-dose screen, 48 h (100 = growth as untreated, 0 = no growth, -100 = all killed)
Details: 10 µM unless noted

Row | Structure (SMILES) | growth
1 | C[C@H]1[C@H](C)CC[C@]2(C(=O)O)CC[C@]3(C)C(=CC[C@@H]4[C@@]5(C)C/C(=C/c6cccnc6)[C@H](O)C(C)(C)[C@@H]5CC[C@]43C)[C@H]12 | 5% [100 µM] (active)
2 | O=C1CC(c2ccccc2)Cc2nc3ccc(Br)cc3cc21 (configuration not stated) | -3.21% (active)
3 | C1=C[C@H]2O[C@@H]1c1ccc3[nH]ccc3c12 | 116%
4 | CCN(CC)c1ccc(/C=C/c2ccc3cc(C)ccc3[n+]2CC)cc1 | 20.1%
5 | O=C(Nc1cc(F)cc2cccnc12)c1cnc(N2CCNCC2)cn1 | 75.2%
6 | C=CCCC1(C)NC(=O)NC1=O (configuration not stated) | 102%
7 | CC(=O)Nc1ccc2nc3ccc(NC(C)=O)cc3[n+](-c3ccccc3)c2c1 | 117%
8 | CCCCCN(CCCCC)CCCCCCCCN1CCCc2ccccc21 | 101%
9 | O=C(O)c1cccc(CN2CCN(c3cc4c(cc3F)c(=O)c(C(=O)O)cn4C3CC3)CC2)c1O | 112%

Test system: K-562 leukemia
Experiment: as above
Details: 10 µM unless noted

Row | Structure (SMILES) | growth
10 | CCOc1ccccc1/C=N\Nc1ccc(S(=O)(=O)c2ccc(N/N=C/c3ccccc3OCC)cc2)cc1 | 87.9%
11 | Nc1ccc(Cl)c([N+](=O)[O-])c1 | 84.6%
12 | Oc1ccc(N=Nc2nccs2)c(O)c1 | 44%
13 | O=C(N[C@@H]1CCCc2ccccc21)[C@H](CCC(=O)N1CCN(C2CCCCC2)CC1)N1C(=O)[C@@H](N2C(=O)OC[C@@H]2c2ccccc2)[C@H]1/C=C/c1ccccc1 | 14.6%
14 | Cc1ccc(NC(=S)/N=c2/n(-c3ccccc3)nc3n2CCN3C2=NCCN2)cc1 | 121%
15 | CCCCC1COc2cccc3c2N1C=C/C3=C\C(=O)n1ccc2ccccc21 (configuration not stated) | 19.2%
16 | COc1cc(C)cc2oc3oc(=O)c(-c4nc5ccccc5s4)cc3c(=O)c12 | 99.8%
17 | O=C(Nc1ccccc1)Nc1ccc(C(=O)/C=C/c2ccc(N3CCCC3)cc2)cc1 | 77.2%
18 | COc1cc(C)cc2oc3oc(=N)c(C(=O)c4ccccc4)cc3c(=O)c12 | 97.5%
19 | CC[C@]12C=CCN3CC[C@@]4(c5ccc(OC)cc5N(C)[C@H]4[C@@](O)(C(=O)OC)[C@@H]1OC(=O)CCC(=O)N[C@H](Cc1c[nH]c4ccccc14)C(=O)OC)[C@@H]32 | 5.85% [100 µM] (active)
20 | CC(=O)OC[C@]12CC[C@@H]([C@@H](C)C(N)=O)[C@@H]1[C@H]1CC[C@@H]3[C@@]4(C)CC[C@H](OC(C)=O)C(C)(C)[C@@H]4CC[C@@]3(C)[C@]1(C)CC2 | 3.1% [100 µM] (active)
21 | O=c1c2c3c(sc2n2cnnc2n1Cc1ccccc1)CCCC3 | 69.9%
22 | COc1cc2c(c(OC)c1)C1c3cc(OC)ccc3NC(=O)N1CC2 (configuration not stated) | 30.8%
23 | O=c1cc(-c2ccccc2)oc2cc(OCc3cn(Cc4ccc(F)cc4)nn3)cc(O)c12 | 109% [100 µM]
24 | CCN(CC)c1ccc2cc(NC(=O)OCCNC(=O)CCNC(=O)[C@H](CC(C)C)NC(=O)C(C)(C)NC(=O)C(C)(C)NC(=O)[C@H](CC(C)C)NC(=O)CCNC(=O)C(C)(C)NC(=O)[C@H](CC(C)C)NC(=O)CCNC(=O)[C@@](C)(CC)NC(=O)[C@H](C)NC(=O)CCNC(=O)C(C)(C)NC(=O)[C@H](C)NC(=O)[C@@H]3CCCN3C(=O)[C@@](C)(CC)NC(=O)[C@H](Cc3ccccc3)NC(=O)C3CCCN3C(=O)C(C)(C)NC(=O)C3CCCN3C(=O)C(C)(C)NC(C)=O)c(=O)oc2c1 (some centres not stated) | -59.5% (active)
25 | CCCCCCCCCCCCCC[n+]1cccc(C(N)=O)c1 | 9.03% (active)
26 | CCOC(CNC(=O)c1cccc([N+](=O)[O-])c1)OCC | 94%
27 | COc1ccc(/C=C/C=C\C(=O)c2ccc(-n3ccnc3)cc2)cc1 | 66.2%
28 | CCNc1cc2c(cc1Br)-c1ccccc1C2=O | 102%

Row | Structure (SMILES) | growth
29 | C[n+]1c(-c2ccccc2)c2cc(N)ccc2c2ccccc21 | 33.4%
30 | C/C=C/C1OC23CCCCC2C(C#N)(C(=N)O3)C1(C#N)C#N (configuration not stated) | 94.7%
31 | Fc1cc2[nH]ncc2c2c3c(c(-c4cn[nH]c4)nc12)CCCC3 | 15.4%
32 | CCOC(=O)c1nn(C2CCCCO2)c2ccc(NC(=O)CN3CCCC3)cc12 (configuration not stated) | 100%
33 | Nc1nnc(CSc2nnc3n(Cc4ccccc4)c(=O)c4c5c(sc4n23)CCCC5)s1 | 64.1%
34 | O=S(=O)(NCc1ccccc1)c1ncnc2nc[nH]c12 | 97.1%
35 | c1cc2ccc1CNCCN1CCNCc3ccc(cc3)Oc3ccc(cc3)CNCCN(CCNCc3ccc(cc3)O2)CCNCc2ccc(cc2)Oc2ccc(cc2)CNCC1 | -23.7% (active)
36 | CS(=O)(=O)c1cccnn1 | 84.3%
37 | N=C(N)c1ccc(-c2ccc(-c3ccc(-c4cccs4)s3)s2)cc1F | 15.9%
38 | CCCSc1nc(N)nc2nc[nH]c12 | 90.5%
39 | C[C@H]1[C@H](C)CC[C@]2(C(=O)O)CC[C@]3(C)C(=CC[C@@H]4[C@@]5(C)C/C(=C/c6cccnc6)[C@H](O)C(C)(C)[C@@H]5CC[C@]43C)[C@H]12 | 13.3% [100 µM]
40 | O=C1CC(c2ccccc2)Cc2nc3ccc(Br)cc3cc21 (configuration not stated) | 6.14% (active)
41 | C1=C[C@H]2O[C@@H]1c1ccc3[nH]ccc3c12 | 53.3%
42 | CCN(CC)c1ccc(/C=C/c2ccc3cc(C)ccc3[n+]2CC)cc1 | 6.51% (active)
43 | O=C(Nc1cc(F)cc2cccnc12)c1cnc(N2CCNCC2)cn1 | 19.8%
44 | C=CCCC1(C)NC(=O)NC1=O (configuration not stated) | 83.3%
45 | CC(=O)Nc1ccc2nc3ccc(NC(C)=O)cc3[n+](-c3ccccc3)c2c1 | 57.1%
46 | CCCCCN(CCCCC)CCCCCCCCN1CCCc2ccccc21 | 7.49% (active)
47 | O=C(O)c1cccc(CN2CCN(c3cc4c(cc3F)c(=O)c(C(=O)O)cn4C3CC3)CC2)c1O | 102%
